From the OligoGym collection
Also: reference of the scale not given here.

Each sequence was assayed against SLC2A8 (assay: pooled miR-30 sensor sort-seq; sequence = guide strand). Settings: shRNA.
In the case of TTGGTGAGGACGCAGATGCCTG, the sensor-assay potency score (higher = more potent) is reported as -1.08.
With ATTAGCTGCACACAGGAGCCGA the sensor-assay potency score (higher = more potent) was -0.991.
Sequence ATCTCTGACATGAGGAGCCAGG has a sensor-assay potency score (higher = more potent) of -1.73.
With TTAGCTGCACACAGGAGCCGAG the sensor-assay potency score (higher = more potent) was -0.983.
ATTTCGGAGATGTAGACCGGGG was tested, and the sensor-assay potency score (higher = more potent) was -0.598.
Sequence AAAAGGACACTGAAGATGCAGA has a sensor-assay potency score (higher = more potent) of -0.924.
In the case of TAGCTGCACACAGGAGCCGAGC, the sensor-assay potency score (higher = more potent) is reported as -1.45.
TCTGCATAGAACATGACGGCGT was tested, and the sensor-assay potency score (higher = more potent) was -0.336.
TGAGTCAGCAGGAAGCGCGGGG gave a sensor-assay potency score (higher = more potent) of -0.717.
With TTTGTTCCAGAGTCTTTCCTTT the sensor-assay potency score (higher = more potent) was 0.354.
For TGAACACCATGACCACACCTGA, the sensor-assay potency score (higher = more potent) was -0.865.
Work on TTTAGTTTCAGGGACACAGAAC yielded a sensor-assay potency score (higher = more potent) of -0.989.

These sequences were tested against SLC30A10 in the same assay as above. Settings: shRNA.
With TCTTTGAACACTGTATCCGCAG the sensor-assay potency score (higher = more potent) was -0.212.
ATTTGAAACATTCTATAGCTGC gave a sensor-assay potency score (higher = more potent) of -0.495.
TTAAGCATTTGAAACATTCTAT was tested, and the sensor-assay potency score (higher = more potent) was 0.231.
With TTTGTTAAGACTTTGTCCGTGG the sensor-assay potency score (higher = more potent) was 0.766.
Work on TTAAGCTATGATCTCACCTGAG yielded a sensor-assay potency score (higher = more potent) of -0.235.
TTTTGTTAAGACTTTGTCCGTG gave a sensor-assay potency score (higher = more potent) of 0.41.
In the case of TAAGCTATGATCTCACCTGAGC, the sensor-assay potency score (higher = more potent) is reported as -0.73.
Work on TCTGAGAATATTTTCTACCTTA yielded a sensor-assay potency score (higher = more potent) of -0.0606.
TTAGCTAGAAGTTCTAATCAGT gave a sensor-assay potency score (higher = more potent) of 0.384.
In the case of TAACACTGCCAGTTACACGGGT, the sensor-assay potency score (higher = more potent) is reported as -0.383.
For TTAGAAACAAGAACTTCTTTGA, the sensor-assay potency score (higher = more potent) was 0.415.
TTTTGGGACCATCTGTAGCAGA gave a sensor-assay potency score (higher = more potent) of -0.988.
